Several values for one entry are separate records, joined by “and”; a condition that tells them apart may be missing. Equal entries are not always repeated. Inconclusive results are not listed. Entries that show only a call come without a potency. A structure can be active in one record and inactive in another. Activity calls are given as the source filed them. Calls come from the whole dose curve; as a rule, active = well fitted curve in the direction sought with a large enough effect; inconclusive = small, poorly fitted or top-dose-only effect, or another doubt; inactive = no such curve, though single readings can be large; an effect the other way counts as inactive or inconclusive.
Legend:
[1] = Quantitative High-Throughput drug screen in 47 multiple myeloma cell lines against the NCATS MIPE library collection: NCIH929_DSMZ cell viability assay (AID 1918978); note: nearly all actives have a fitted effect of over 35% in size
Outline: (§1)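 qHTS format: cells plated (500/well), pin-dosed with MIPE 4.0 compounds, kept 48 h at 37 °C. Readout was CellTiter-Glo luminescence, median RLU.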

[2] = Quantitative High-Throughput drug screen in 47 multiple myeloma cell lines against the NCATS MIPE library collection: OCIMY1_PLB cell viability assay (AID 1918979); note: nearly all actives have a fitted effect of over 35% in size
Outline: as §1

[3] = Quantitative High-Throughput drug screen in 47 multiple myeloma cell lines against the NCATS MIPE library collection: LP1_DSMZ cell viability assay (AID 1918982); note: nearly all actives have a fitted effect of over 35% in size
Outline: as §1

[4] = Quantitative High-Throughput drug screen in 47 multiple myeloma cell lines against the NCATS MIPE library collection: KMS28PE_JCRB cell viability assay (AID 1918983); note: nearly all actives have a fitted effect of over 35% in size
Outline: as §1

[5] = Quantitative High-Throughput drug screen in 47 multiple myeloma cell lines against the NCATS MIPE library collection: L363_DSMZ cell viability assay (AID 1918984); note: nearly all actives have a fitted effect of over 40% in size
Outline: as §1

[6] = Quantitative High-Throughput drug screen in 47 multiple myeloma cell lines against the NCATS MIPE library collection: SKMM1_PLB cell viability assay (AID 1919863); settings: SKMM1 myeloma viability, CellTiter-Glo ATP, 48 h; viability: stronger effect = lower value; note: nearly all actives have a fitted effect of over 35% in size
Outline: as §1

[7] = Quantitative High-Throughput drug screen in 47 multiple myeloma cell lines against the NCATS MIPE library collection: XG1_PLB cell viability assay (AID 1919866); note: nearly all actives have a fitted effect of over 35% in size
Outline: as §1

[8] = Quantitative High-Throughput drug screen in 47 multiple myeloma cell lines against the NCATS MIPE library collection: MM1S_ATCC cell viability assay (AID 1918980); note: nearly all actives have a fitted effect of over 45% in size
Outline: as §1

[9] = Quantitative High-Throughput drug screen in 47 multiple myeloma cell lines against the NCATS MIPE library collection: MM1R_ATCC cell viability assay (AID 1918981); note: nearly all actives have a fitted effect of over 35% in size
Outline: as §1

[10] = Quantitative High-Throughput drug screen in 47 multiple myeloma cell lines against the NCATS MIPE library collection: OPM1_PLB cell viability assay (AID 1918989); note: nearly all actives have a fitted effect of over 40% in size
Outline: as §1

[11] = Quantitative High-Throughput drug screen in 47 multiple myeloma cell lines against the NCATS MIPE library collection: U266_ATCC cell viability assay (AID 1919864); note: nearly all actives have a fitted effect of over 35% in size
Outline: as §1

[12] = Quantitative High-Throughput drug screen in 47 multiple myeloma cell lines against the NCATS MIPE library collection: XG6_PLB cell viability assay (AID 1919865); note: nearly all actives have a fitted effect of over 40% in size
Outline: as §1

[13] = Quantitative High-Throughput drug screen in 47 multiple myeloma cell lines against the NCATS MIPE library collection: KMS34_JCRB cell viability assay (AID 1918985); note: nearly all actives have a fitted effect of over 40% in size
Outline: as §1

[14] = Quantitative High-Throughput drug screen in 47 multiple myeloma cell lines against the NCATS MIPE library collection: OCIMY5_PLB cell viability assay (AID 1918988); note: nearly all actives have a fitted effect of over 65% in size
Outline: as §1

[15] = Quantitative High-Throughput drug screen in 47 multiple myeloma cell lines against the NCATS MIPE library collection: VP6_DJ cell viability assay (AID 1919867); note: nearly all actives have a fitted effect of over 40% in size
Outline: as §1

[16] = Quantitative High-Throughput drug screen in 47 multiple myeloma cell lines against the NCATS MIPE library collection: OCIMY7_PLB cell viability assay (AID 1918987); note: nearly all actives have a fitted effect of over 65% in size
Outline: as §1

[17] = Quantitative High-Throughput drug screen in 47 multiple myeloma cell lines against the NCATS MIPE library collection: UTMC2_PLB cell viability assay (AID 1919868); settings: CellTiter-Glo ATP luminescence, 48 h; viability (% of DMSO control): at 45.8 µM (top of the series); note: nearly all actives have a fitted effect of over 55% in size
Outline: as §1
Potency is the fitted concentration of half-maximal effect.

Structure (SMILES) | Potency [1] | Potency [2] | Potency [3] | Potency [4] | Potency [5] | viability [6] | Potency [7] | Potency [8] | Potency [9] | Potency [10] | Potency [11] | Potency [12] | Potency [13] | Potency [14] | Potency [15] | Potency [16] | Potency [17] | Potency [6]
NC(=O)c1cnccn1 | inactive | inactive | inactive | inactive | inactive | 112% (inactive) | inactive | – | – | – | – | – | – | – | – | – | – | –
N=c1nc(N2CCCCC2)cc(N)n1O | – | inactive | inactive | – | – | – | 26.4 µM (active) | inactive | inactive | 16.6 µM (active) | inactive | 23.5 µM (active) | – | – | – | – | – | –
CNC[C@H](O)c1cccc(O)c1 | inactive | inactive | inactive | inactive | – | – | inactive | inactive | – | inactive | – | inactive | inactive | 0.332 µM (active) | 1.32 µM (active) | – | – | –
Cc1[nH]c(=O)c(C#N)cc1-c1ccc2nccn2c1 | inactive | – | – | – | – | – | inactive | – | – | inactive | inactive | inactive | – | – | – | inactive | – | –
CCOc1ccn(-c2ccc(F)cc2)c(=O)c1C(=O)Nc1ccc(Oc2ccnc(N)c2Cl)c(F)c1 | – | inactive | – | – | – | – | 3.32 µM (active) | – | – | – | – | 11.8 µM (active) | – | 8.33 µM (active) | – | – | 13.2 µM (active) | –
Fc1ccc(Cl)cc1-c1nc(Nc2ccncc2)c2nccnc2n1 | 16.6 µM (active) | – | – | – | – | 120% (inactive) | inactive | inactive | – | 14.8 µM (active) | inactive | 3.32 µM (active) | 1.32 µM (active) | – | – | – | – | –
c1ccc([C@H]2CN3CCSC3=N2)cc1 | inactive | inactive | inactive | – | inactive | 159% (inactive) | 16.6 µM (active) | – | – | – | inactive | 23.5 µM (active) | inactive | inactive | – | – | – | –
NC(=O)c1ccc(I)c([N+](=O)[O-])c1 | 8.33 µM (active) | inactive | inactive | – | – | 102% (inactive) | 18.7 µM (active) | 18.7 µM (active) | 23.5 µM (active) | 23.5 µM (active) | – | – | inactive | – | – | – | – | –
N[C@@H]1CONC1=O | inactive | inactive | inactive | – | inactive | 132% (inactive) | inactive | inactive | inactive | inactive | inactive | inactive | inactive | inactive | 20.9 µM (active) | – | – | –
Cc1cn[nH]c1 | 1.18 µM (active) | 1.87 µM (active) | – | 0.0743 µM (active) | 0.469 µM (active) | – | 1.05 µM (active) | 0.332 µM (active) | 0.132 µM (active) | 1.66 µM (active) | 0.662 µM (active) | 0.296 µM (active) | 0.0662 µM (active) | 0.0093 µM (active) | 0.0935 µM (active) | – | – | 0.0662 µM (active)
OCCn1cc(-c2cnc3nnn(Cc4ccc5ncccc5c4)c3n2)cn1 | inactive | – | inactive | – | inactive | – | inactive | – | – | inactive | 2.09 µM (active) | inactive | – | 9.35 µM (active) | – | – | inactive | 16.6 µM (active)
CCOc1ccc(Cc2cc([C@@H]3O[C@H](CO)[C@@H](O)[C@H](O)[C@@H]3O)ccc2Cl)cc1 | inactive | inactive | inactive | inactive | 18.7 µM (active) | – | – | – | – | 14.8 µM (active) | inactive | 3.32 µM (active) | inactive | inactive | 16.6 µM (active) | – | – | –
Cc1cnc(Nc2ccc(OCCN3CCCC3)cc2)nc1Nc1cccc(S(=O)(=O)NC(C)(C)C)c1 | inactive | inactive | inactive | – | 0.296 µM (active) | – | 0.469 µM (active) | – | inactive | – | – | inactive | – | – | 0.332 µM (active) | – | – | –
CCCS(=O)(=O)Nc1ccc(F)c(C(=O)c2c[nH]c3ncc(Cl)cc23)c1F | – | inactive | inactive | – | – | 122% (inactive) | 18.7 µM (active) | – | – | 18.7 µM (active) | 11.8 µM (active) | 10.5 µM (active) | inactive | 14.8 µM (active) | 14.8 µM (active) | 1.32 µM (active) | – | –
Cc1[nH]c(=O)c(C#N)cc1-c1ccncc1 | 10.5 µM (active) | inactive | – | inactive | inactive | 106% (inactive) | – | – | inactive | 16.6 µM (active) | – | 5.9 µM (active) | inactive | – | – | – | – | –
CC(C=CC1=C(C)CCCC1(C)C)=CC=CC(C)=CC(=O)O | 18.7 µM (active) and 6.62 µM (active) | inactive | inactive | inactive and 9.35 µM (active) | – | – | 1.87 µM (active) and 16.6 µM (active) | 0.526 µM (active) | 14.8 µM (active) | 8.33 µM (active) | 2.09 µM (active) | 935 nM (active) and 5.26 µM (active) | – | 14.8 µM (active) | – | – | – | 14.8 µM (active)
COc1ccc([C@@H]2CC(=O)c3c(O)cc(O[C@@H]4O[C@H](CO[C@@H]5O[C@@H](C)[C@H](O)[C@@H](O)[C@@H]5O)[C@@H](O)[C@H](O)[C@@H]4O)cc3O2)cc1O | inactive | inactive | inactive | inactive | inactive | 111% (inactive) and 110% (inactive) | 4.18 µM (active) | – | inactive | inactive | inactive | 5.9 µM (active) | inactive | 13.2 µM (active) | inactive | – | – | –
CN(C)c1ccc(Nc2nc(N)n(C(=O)c3c(F)cccc3F)n2)cc1 | 26.4 µM (active) | inactive | 16.6 µM (active) | – | 20.9 µM (active) | – | 0.935 µM (active) | – | 18.7 µM (active) | 5.26 µM (active) | 18.7 µM (active) | 3.72 µM (active) | 2.35 µM (active) | 11.8 µM (active) | 16.6 µM (active) | – | – | –
CN(C(=O)c1ccc(F)cc1C(F)(F)F)C1CCN(c2nnc(-c3ccnn3C)c3ccccc23)CC1 | – | – | – | – | – | – | 13.2 µM (active) | – | – | inactive | – | – | – | – | 16.6 µM (active) | 0.372 µM (active) | – | –

Source: PubChem BioAssay (NCATS)
